Reference: PubChem BioAssay (EPA / NIEHS)
Activity calls are given as the source filed them. The calls were made as follows: active = hit-call score of the fitted dose curve at least 0.9, where 1 is the maximum; inactive = score below 0.9.

test: CCTE_Harrill_HTTr_Viability_MCF7: CCTE's 6-hour Cell Viability Assessment for the High-Throughput Transcriptomics (HTTr) Platform, in MCF-7 cells cultured in DMEM + 10% fetal bovine serum, Harrill Lab (AID 2284010)
In short: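 PI exclusion, high-content imaging; 8-pt dilution series, 6 h exposure; bidirectional fit vs DMSO (neg. ctrl/baseline); gain of signal = loss of membrane integrity.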

Row | SMILES | outcome
1 | CCCCOC(=O)c1ccccc1 | inactive
2 | NC(=O)N1c2ccccc2C=Cc2ccccc21 | inactive
3 | NC(N)=O | inactive
4 | Nc1ccn([C@@H]2O[C@H](CO)[C@@H](O)[C@@H]2O)c(=O)n1 | inactive
5 | CCCCCCCCCCCCCCO | inactive
6 | CCCCN1C(=O)[C@@H]([C@H](O)C2CCCCC2)NC(=O)C12CCN(Cc1ccc(Oc3ccc(C(=O)O)cc3)cc1)CC2 | inactive
7 | CCCCCOC(C)=O | inactive
8 | C[C@@H](Oc1ccc(CNC(=O)c2cccnc2Oc2ccc3c(c2)OCO3)c(F)c1)C(=O)O | inactive
9 | c1ccc2c(c1)-c1cccc3c1c-2cc1ccccc13 | inactive
10 | COS(C)(=O)=O | inactive
11 | CCCCCCCCCCCCCCCCOS(=O)(=O)O | inactive
12 | CCCCCCCCN(C)C | inactive
13 | Cn1cc[nH]c1=S | inactive
14 | C[C@]12C=CC(=O)C=C1CC[C@H]1[C@@H]3C[C@@H](O)[C@](O)(C(=O)CO)[C@@]3(C)C[C@H](O)[C@@]12F | inactive
15 | CCOC(N)=O | inactive
16 | NC(=O)N(O)[C@@H]1COc2cc(OCc3ccccc3)ccc21 | inactive
17 | OCCOCCOCCO | inactive
18 | Cc1nc(-c2ccccn2)ncc1C(=O)Nn1cc(C)c2cc(F)ccc21 | inactive
19 | CCCC(CCC)C(=O)O | inactive
20 | CC(=O)c1ccccc1 | inactive
21 | O=C(O)c1ccc2c(c1)nc(C(=O)NC1CCN(C3CC3)CC1)n2Cc1cc(-c2ccc(Cl)s2)on1 | inactive
22 | O=C(N[C@H](CO)[C@H](O)c1ccc([N+](=O)[O-])cc1)C(Cl)Cl | inactive
23 | OC(Cn1cncn1)(Cn1cncn1)c1ccc(F)cc1F | inactive
